# Reference: PubChem BioAssay (NCATS)
# Where “and” joins values, the source holds several entries; their conditions need not be identical. Equal entries are not always repeated. Inconclusive results are not listed. Values without a mark were called inactive. Calls of active or inactive are those of the source. The call rests on the fitted dose curve; in most records, active means well fitted curve in the direction sought with a large enough effect; inconclusive means small, poorly fitted or top-dose-only effect, or another doubt; inactive means no such curve, though single readings can be large; an effect the other way counts as inactive or inconclusive.
# How the values were obtained:
# [1] = target: Cellular tumor antigen p53 (Homo sapiens) (UniProt P04637); assay: Primary qHTS for small molecule compounds that upregulate eGFP-tagged delta133p53alpha (in N-terminal) cells. (AID 2060322); details: NCI-H358 eGFP-delta133p53alpha fluorescence, 24 h; activation: hits give high values;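 further: cells pre-induced with doxycycline then dosed without doxycycline; 0% = DMSO vehicle and 100% = reference activator; nearly all actives have a fitted effect of over 75% in size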
# Sequence of Cellular tumor antigen p53 (Homo sapiens) (P04637 whole entry, looked up): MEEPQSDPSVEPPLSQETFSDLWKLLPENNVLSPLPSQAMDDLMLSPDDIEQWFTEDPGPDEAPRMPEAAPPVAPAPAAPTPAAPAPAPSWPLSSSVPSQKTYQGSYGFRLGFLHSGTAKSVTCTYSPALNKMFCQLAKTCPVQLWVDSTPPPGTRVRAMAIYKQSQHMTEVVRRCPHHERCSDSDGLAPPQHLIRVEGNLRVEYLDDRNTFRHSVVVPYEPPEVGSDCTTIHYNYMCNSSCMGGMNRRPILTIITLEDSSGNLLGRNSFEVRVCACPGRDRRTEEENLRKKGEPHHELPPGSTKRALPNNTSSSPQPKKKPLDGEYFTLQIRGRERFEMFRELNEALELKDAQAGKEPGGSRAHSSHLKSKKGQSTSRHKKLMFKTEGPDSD
# Method in brief: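 NCI-H358 cells pre-induced 24 h with 10 ng/ml doxycycline for eGFP-delta133p53alpha, plated dox-free and exposed 24 h at 37C to titrated compounds. Fixed, Hoechst-stained; gated GFP peak intensity by laser scanning cytometry, normalized to DMSO (0%) and 57.5 uM 5-azacytidine (100%).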
# [2] = target: Retinaldehyde dehydrogenase 3 (Homo sapiens) (UniProt P47895); assay: qHTS for Inhibitors of the Aldehyde Dehydrogenase Family (ALDH1A3) Primary screen (AID 2061315); details: ALDH inhibition qHTS; series mostly up to 56 µM;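 further: plate controls were DMSO vehicle for no effect and reference inhibitor for full effect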
# [3] = target: Retinaldehyde dehydrogenase 3 (Homo sapiens) (UniProt P47895); assay: qHTS for Inhibitors of the Aldehyde Dehydrogenase Family (ALDH1A3) Confirmatory screens (AID 2061311); details: ALDH inhibition qHTS; series mostly up to 46 µM; further: potency means the concentration at half of the fitted maximal effect; nearly all actives have a fitted effect of over 60% in size
# [4] = target: Aldehyde dehydrogenase 1A1 (Homo sapiens) (UniProt P00352); assay: qHTS for Inhibitors of the Aldehyde Dehydrogenase Family (ALDH1A1) Confirmatory screens (AID 2061316); details: ALDH inhibition qHTS; series mostly up to 47.3 µM; further: on the % scale 0 is the no-effect control and ±100 the full control effect; nearly all actives have a fitted effect of over 65% in size
# [5] = target: Retinaldehyde dehydrogenase 3 (Homo sapiens) (UniProt P47895); assay: qHTS for Inhibitors of the Aldehyde Dehydrogenase Family (ALDH1A3) Validation screen (AID 2061312); details: ALDH1A3 enzyme inhibition qHTS validation, fluorescence; series mostly up to 84.7 µM; further: nearly all actives have a fitted effect of over 45% in size; further: potency means the concentration at half of the fitted maximal effect
# [6] = BET inhibitor-based combinations targeting novel dependencies in MECOM-rearranged (r) AML: SET-2 cell line (AID 2202231); details: SET-2 AML cells viability, CellTiter-Glo luminescence, 48 h; viability: hits give low values, concentration not given here; further: potency means the concentration at half of the fitted maximal effect; nearly all actives have a fitted effect of over 35% in size
# Method in brief: (§1)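 AML cell lines seeded at 500 cells/well, treated with 11-point dose curves for 48 h. Viability by CellTiter-Glo luminescence, normalised to DMSO and empty wells; activity expressed as AUC and per-cell-line Z-transformed AUC.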
# [7] = BET inhibitor-based combinations targeting novel dependencies in MECOM-rearranged (r) AML: OCI-AML3 cell line (AID 2202232); details: CellTiter-Glo luminescence, 48 h; Potency: OCI-AML3 viability; series mostly up to 46 µM; further: potency means the concentration at half of the fitted maximal effect; nearly all actives have a fitted effect of over 35% in size
# Method in brief: as §1
# [8] = BET inhibitor-based combinations targeting novel dependencies in MECOM-rearranged (r) AML: MV-4-11 cell line (AID 2202233); details: MV-4-11 AML viability, CellTiter-Glo luminescence, 48 h; series mostly up to 46 µM; further: potency means the concentration at half of the fitted maximal effect; nearly all actives have a fitted effect of over 45% in size
# Method in brief: (§2)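 Cells at 500/well were exposed for 48 hr to MIPE v5.0 drugs as 11-point dose curves. Viability was read by CellTiter-Glo luminescence and normalized to DMSO and empty-well controls. Activity was expressed as AUC and per-cell-line Z-AUC.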
# [9] = BET inhibitor-based combinations targeting novel dependencies in MECOM-rearranged (r) AML: HNT-34 cell line (AID 2202234); details: HNT-34 AML viability, CellTiter-Glo luminescence, 48 h; series mostly up to 46 µM; further: potency means the concentration at half of the fitted maximal effect; nearly all actives have a fitted effect of over 35% in size
# Method in brief: as §2
# [10] = BET inhibitor-based combinations targeting novel dependencies in MECOM-rearranged (r) AML: AML-191 cell line (AID 2202236; further: potency means the concentration at half of the fitted maximal effect; nearly all actives have a fitted effect of over 35% in size); details: AML-191 viability, CellTiter-Glo luminescence, 48 h; series mostly up to 46 µM
# Method in brief: as §1
# [11] = BET inhibitor-based combinations targeting novel dependencies in MECOM-rearranged (r) AML: AML-194 cell line (AID 2202237; further: potency means the concentration at half of the fitted maximal effect; nearly all actives have a fitted effect of over 40% in size); details: AML-194 (MECOM-r AML) viability, CellTiter-Glo, 48 h; series mostly up to 46 µM
# Method in brief: as §1
smiles,measurement,setting,value
CC[C@]1(O)C[C@@H]2CN(CCc3c([nH]c4ccccc34)[C@@](C(=O)OC)(c3cc4c(cc3OC)N(C)[C@H]3[C@@](O)(C(=O)OC)[C@H](OC(C)=O)[C@]5(CC)C=CCN6CC[C@]43[C@@H]65)C2)C1,activation,[1],-35.1%
same,Potency,[2],inactive
CCOc1cc(N2CCC(O)CC2)ccc1Nc1ncc2c(n1)N(C1CCCC1)CCC(=O)N2C,activation,[1],4.33%
same,Potency,[3],20.1 µM (active)
same,Potency,[4],inactive
CC(O)C1C(=O)N2C(C(=O)O)=C(SC3CNC(C(=O)N(C)C)C3)C(C)C12 (stereo unspecified),activation,[1],-0.506% and -5.25%
same,Potency,[2],inactive
NC(=O)C1=CN(C2OC(COP(=O)(O)OP(=O)(O)OC[C@H]3O[C@@H](n4cnc5c(N)ncnc54)[C@H](OP(=O)(O)O)[C@@H]3O)C(O)C2O)C=CC1 (stereo partly specified),activation,[1],-2.48%
same,Potency,[5],inactive
COC(=O)C1=C(C)NC(C)=C(C(=O)O[C@@H]2CCCN(Cc3ccccc3)C2)[C@@H]1c1cccc([N+](=O)[O-])c1,activation,[1],8.47% and 23.4%
same,Potency,[5],inactive
same,Potency,[2],inactive
O=C(NCc1cccs1)c1cc2nc(-c3ccco3)cc(C(F)(F)Cl)n2n1,activation,[1],0.477%
same,Potency,[2],inactive
C=C(COC(=O)CC(C)C)C1Cc2cc(C(C)=O)ccc2O1 (stereo unspecified),activation,[1],-15.2%
same,Potency,[2],inactive
Cc1csc(N(C(=O)CSc2ccc(-c3ccccc3)nn2)C2CC2)n1,activation,[1],10.5%
same,Potency,[5],2.82 µM (active)
CC(=O)OC1/C(C)=C/C(=O)C(OC(C)=O)C(C)(C)/C=C/C(C)C(=O)C2(OC(C)=O)CC(C)C(OC(=O)c3ccccc3)C12 (stereo unspecified),activation,[1],-10.7%
same,Potency,[2],inactive
O=C(O)COCCN1CCN([C@H](c2ccccc2)c2ccc(Cl)cc2)CC1,activation,[1],-5.73%
same,Potency,[5],inactive
same,Potency,[2],inactive
O=C(Nc1ccc(-c2ccc(Cl)c(Cl)c2)cc1)C1=C(O)c2ccccc2S(=O)(=O)N1,activation,[1],-5.73%
same,Potency,[2],inactive
O[C@@H](COc1cccc2ncccc12)CN1CCN(C2c3ccccc3[C@@H]3[C@H](c4ccccc42)C3(F)F)CC1 (stereo partly specified),activation,[1],22%
same,Potency,[5],inactive
same,Potency,[2],inactive
same,Potency,[6],26.3 µM (active)
same,Potency,[7],20.9 µM (active)
same,Potency,[8],18.6 µM (active)
same,Potency,[9],26.3 µM (active)
same,Potency,[10],23.5 µM (active)
same,Potency,[11],23.5 µM (active)
CC(=O)NC(Cc1c[nH]c2ccccc(=O)c12)C(=O)O (stereo unspecified),activation,[1],-2.29%
same,Potency,[2],inactive
